# VDR inh: inhibitors of human vitamin D receptor; Potency, µM, without a hit: max response, negative = inhibition, hits mostly inhibitors; 400,000 compounds, 0.93% hits; VDR-SRC2-3 peptide fluorescence polarization, 2 h; P11473; note: potency is the fitted concentration of half-maximal effect
#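 Signal is fluorescence polarization, reporting how far test compounds block the interaction of VDR with the SRC2-3 coregulator peptide after a 2 h room-temperature incubation.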
# G9a block: G9a (human) methyltransferase inhibition; 350,000 compounds, 8.8% hits; Q96KQ7; Potency, µM (highest dose often 102 µM), for the others: top-dose activity, negative = inhibition, usual class: inhibitors; G9a H3K9 monomethylation, AlphaScreen, 2 h; AID 504332; note: potency is the fitted concentration of half-maximal effect; nearly all actives have a fitted effect of over 75% in size
#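 Signal arises when biotinylated H3K9 peptide, once monomethylated, bridges streptavidin donor and antibody-captured acceptor beads. Enzyme at 20 nM was preincubated 15 min with test compounds; peptide 500 nM and SAM 20 uM then reacted for 2 h.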
# Sfp PPTase inh: inhibitors of Bacillus subtilis Sfp phosphopantetheinyl transferase; Biochemical Sfp PPTase activity, qHTS; AID 1490; Potency, µM, inactives show largest response in the series, negative = inhibition, most hits filed as inhibitors; 310,000 compounds, 3.5% hits;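 note: the enzyme is Sfp with the accession as filed and its product quenches rhodamine fluorescence; potency is the fitted concentration of half-maximal effect; 0% = enzyme reaction without inhibitor and -100% = no enzyme wells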
#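 With Hepes-Na pH 7.6 buffer containing 10 mM MgCl2, Sfp (15 nM) modified BHQ-2-YbbR (12.5 uM) using rhodamine-CoA (5 uM). Two reads 30 minutes apart at 525/598 nm yielded each well's rate.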
# Mm-Cpn inhibitor: M. maripaludis TRiC chaperonin inhibition. purified Mm-Cpn ATPase, ADP Transcreener TR-FRET. AID 504842. 330,000 compounds, 0.031% hits. Potency, µM (top dose mostly 76.9 µM), for the others: top-dose activity, negative = inhibition, most hits filed as inhibitors; note: potency is the fitted concentration of half-maximal effect; nearly all actives have a fitted effect of over 80% in size
#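 Measured: ADP formation by purified Mm-CPN. Conditions: 25 nM protein, 10 uM ATP, Tris pH 7.4 with Mg2+, K+ and DTT, 37°C for 30 min. Detection: Transcreener HTRF after 30 min at room temperature.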
# PLK1 PBD block: blocks phosphopeptide binding to human PLK1 polo-box domain; P53350; Plk1 PBD binding of FITC phosphopeptide, fluorescence polarization; Potency, µM, inactives show max response, negative = inhibition, actives largely listed as inhibitors; 360,000 compounds, 2.8% hits; AID 720504; note: potency is the fitted concentration of half-maximal effect; series mostly up to about 57 µM; nearly all actives have a fitted effect of over 65% in size
# Target sequence (P53350 whole entry, looked up, the tested form may be a part): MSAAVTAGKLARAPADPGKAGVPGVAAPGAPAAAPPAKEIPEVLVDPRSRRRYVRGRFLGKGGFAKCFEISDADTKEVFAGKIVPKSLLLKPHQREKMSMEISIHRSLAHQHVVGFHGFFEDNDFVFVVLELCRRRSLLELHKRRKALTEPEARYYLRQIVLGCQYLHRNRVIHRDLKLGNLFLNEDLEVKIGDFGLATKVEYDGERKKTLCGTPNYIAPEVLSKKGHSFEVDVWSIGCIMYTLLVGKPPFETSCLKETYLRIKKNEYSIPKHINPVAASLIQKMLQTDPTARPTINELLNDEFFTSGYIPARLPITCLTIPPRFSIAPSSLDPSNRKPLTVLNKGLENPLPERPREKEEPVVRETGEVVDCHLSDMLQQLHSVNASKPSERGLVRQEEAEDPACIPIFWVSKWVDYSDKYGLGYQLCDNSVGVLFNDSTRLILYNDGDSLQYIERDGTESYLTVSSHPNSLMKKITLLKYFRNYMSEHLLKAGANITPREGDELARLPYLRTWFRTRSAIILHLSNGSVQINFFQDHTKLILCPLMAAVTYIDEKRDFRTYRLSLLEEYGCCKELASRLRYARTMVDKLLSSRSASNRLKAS
# CCT chaperon mod: cytosolic chaperonin activity modulation; purified chaperonin ATPase assay, HTRF ADP detection, 30 min; activity change, % (no concentration beside the values), hits read low; 360,000 compounds, 0.3% hits; in the data active = activity change below about -30%
#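 TRiC at 40 or 20 nM final (batch-dependent) in 30 mM Tris pH 7.4, 100 mM KCl, 5 mM MgCl2, 1 mM DTT, with compound at single 76 uM and 10 uM ATP, 30 min at 37 deg C. ADP detected by HTRF Transcreener, 665/615 ratio.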
# * hit, by the source's call; ? = inconclusive; . = not tested or not shown; [ ] = remark or other dose. This is a sample that favours compounds with a hit; in the whole collection about 10% have one here. Unless noted, calls come from the whole dose curve; as a rule, active = well fitted curve in the direction sought with a large enough effect; inconclusive = small, poorly fitted or top-dose-only effect, or another doubt; inactive = no such curve, though single readings can be large; an effect the other way counts as inactive or inconclusive. Unless noted, % is set by controls: 0 for no effect and ±100 for the full control effect.
SMILES,VDR inh,G9a block,Sfp PPTase inh,Mm-Cpn inhibitor,PLK1 PBD block,CCT chaperon mod
Cc1c(CC(=O)O)c(=O)oc2cc3occ(-c4ccc(F)cc4)c3cc12,2%,0%,40µM*,-8%,2%,-2
O=C(NC(=S)Nc1ccccc1)c1cccs1,11%,-12%[59 µM],45µM*,-1%,-4%,2
Cc1cc(/C=c2\sc3nc4ccccc4n3c2=O)c(C)n1-c1ccc(C(=O)O)cc1,-3%,25µM*,-18%,0%,21µM*,-1
COc1ccc(-c2cc(C(F)F)n3ncc(C(=O)N4CCc5ccccc54)c3n2)cc1,?,.,-16%,-5%,6.7µM*,2
O=C(Cc1ccccc1[N+](=O)[O-])NCc1ccncc1,5%,0%,13%,-18%,-1%,1
O=C(O)CCC(=O)Nc1sc2c(c1C(=O)NC1CCCC1)CCCC2,-11%,-6%,14%,0%,-18%,-2
CC(C)Cn1c(SCC(=O)N(C)c2c(N)n(Cc3ccccc3)c(=O)[nH]c2=O)nc2ccccc21,-2%,16µM*,.,0%,-8%,-3
O=C(NC(=S)NNC(=O)c1ccccc1O)c1cccnc1,-3%,13µM*,3%,-1%,?,-9
CCN1CCN(CCCOc2ccc(Cl)cc2Br)CC1,3%,.,10µM*,-1%,0%,2
CCOCCCNC(=O)c1cc(=O)[nH]c2ccc(S(=O)(=O)N3CCCC3)cc12,-5%,1%[59 µM],.,.,.,.
CN(C)/C=C/c1c([N+](=O)[O-])c2ccc(O)cc2n1-c1ccccc1,?,.,2.5µM*,-2%,0%,-1
CCOC(=O)c1ccc(NC(=O)c2nn(C)c3c2COc2ccccc2-3)cc1,13%,14µM*,.,.,.,.
Cc1ccc(-n2nc(C)c3c(C)c(CCC(=O)Nc4ccc(CN5CCCC5)cc4)c(C)nc32)cc1,19%,50µM*,-22%,0%,-20%,1
C/C(=C\C(=O)c1c(O)cc(C)oc1=O)N(C)C,5%,?,-9%,3%,30µM*,0
CCSc1nc2c(c(=O)[nH]1)C(c1ccc(C)cc1)C1=C(CCCC1=O)N2 (configuration not stated),13%,-4%,21%,0%,-17%,-2
Cc1cccc(OCC(=O)Nc2ccc(S(=O)(=O)Nc3ccccn3)cc2)c1,2%,-26%,-1%,-2%,-17%,0
COC(=O)/C=C1\SC(=Nc2ccc(OC)cc2)NC1=O,-22%,4%,12%,-6%,2%,-3
CCOc1ccc(-c2c(C(=O)N/N=C/c3ccoc3)nnn2-c2nonc2N)cc1,-9%,62%,9%,-2%,-12%,-2
COc1cccc(Cc2nc3ccccc3nc2SCC(=O)NCc2ccc(C)cc2)c1,13%,0%[59 µM],.,.,.,.
Cc1ccc(NC2=C(c3ccc(C(F)(F)F)cc3)C(=O)c3ccccc32)cc1C,-8%,2.8µM*,.,.,.,.
COc1cccc(/C=C/C(=O)NNC(=O)c2ccccc2)c1OC,-1%,.,.,-1%,2%,0
CCSc1cc(C)nc2c(-c3ccc(Cl)cc3)c(C)nn12,-5%,?,5%,0%,-1%,-3
CCOC(=O)c1cnc(N2CCN(c3ccc(OC)cc3)CC2)c2ccccc12,10%,14µM*,.,.,.,.
COc1ccc(OC)c(C2CC(=O)c3c([nH]c(C(=O)OC4CCC(C)CC4)c3C)C2)c1 (configuration not stated),-28%,-36%[59 µM],.,.,.,.
CN1CCN(C(=O)CSc2nc(-c3cccs3)cc(-c3cccs3)c2C#N)CC1,-7%,40µM*,-30%,-7%,-11%,-2
SMILES,VDR inh,G9a block,Sfp PPTase inh,Mm-Cpn inhibitor,PLK1 PBD block,CCT chaperon mod
CCn1nnnc1SCC(=O)NC1CCCC1,1%,-9%[0.501 µM],7%,-1%,-9%,2
O=S(=O)(NCc1cccnc1)c1cccn1-c1ncc(C(F)(F)F)cc1Cl,16%,21%,10%,2%,-10%,-1
Cc1ccc(N2CCN(C(=O)c3nn(C)c4c3CSc3ccccc3-4)CC2C)cc1 (configuration not stated),10%,-1%[59 µM],.,.,.,.
CCc1ccc(N2C(=O)C(Cl)=C(N3CCOCC3)C2=O)cc1,?,?,3%,-3%,-20%,-1
CCOC(=O)C1=C(C)N=C2SCCC(=O)N2C1c1ccc(OCc2ccccc2)cc1 (configuration not stated),2%,17%[59 µM],.,.,.,.
COc1ccc(NC(=S)N/C(=N/S(=O)(=O)c2ccc(C)cc2)c2ccccc2)cc1,-9%,?,50µM*,-1%,-28%,1
COc1cc(-c2nnc3n(CCc4ccccc4)c(=O)c4ccccc4n23)cc(OC)c1OC,7%,18µM*,-9%,-8%,0%,-4
COc1ccc(C(=O)CCC(=O)O)c2ccccc12,1%,-1%[12.7 µM],17%,.,.,.
CCn1c(SCC(=O)c2cc(C)n(CC3CCCO3)c2C)nc2ccccc21 (configuration not stated),-12%,18µM*,-12%,-2%,-16%,-2
COc1ccc(Cc2nc3ccccc3n2Cc2ccccc2F)cc1,-1%,7%[59 µM],.,.,.,.
CCc1nnc(NS(=O)(=O)c2ccc(N/C=C\C(=O)c3ccc4ccccc4c3)cc2)s1,-23%,15%[59 µM],-9%,0%,24µM*,-1
COc1cccc2c(SCC(=O)N/N=C/c3ccc(O)c(O)c3)cc(C)nc12,-7%,35µM*,4%,-3%,-13%,-1
CCCc1cc(=O)[nH]c(Nc2ccc(N3CCCCC3)cc2)n1,4%,8.9µM*,-3%,0%,1%,-1
CC(=O)N1CCN(c2c(F)c(F)c(C(F)(F)F)c(F)c2F)CC1,-3%,7%,-6%,0%,-10%,-38*
CC(=O)N1CCC2(CCCN(c3ccc(-c4ccccc4)cc3)C2)CC1,?,-1%[12.7 µM],?,.,.,.
C1CSC2(N1)C1CC3CC2CC(C1)C31NCCS1 (configuration not stated),-22%,?,20µM*,-1%,-6%,-3
Cc1ccc(-n2cc3c(=O)n(C)c(=O)n(C)c3c2)cc1C,4%,45µM*,-21%,-1%,-1%,0
Cc1ccc(C)c(OCCCn2c(-c3ccc(Cl)cc3)nc3ccccc3c2=O)c1,-24%,?,.,.,.,.
CCOn1c(=O)c(-c2ccc(Br)cc2)[n+]([O-])c2ccccc21,3%,20%,6%,-2%,-5%,-1
O=C(NC(=S)N1CCCc2ccccc21)c1ccc([N+](=O)[O-])cc1,-11%,10µM*,16µM*,0%,?,3
CCN1CCN(c2cc(C)c3cc(NC(=S)N(CC)CC)ccc3n2)CC1,-7%,35µM*,4%,2%,-9%,-1
